# Experimental data published in PubChem BioAssay AID2061304 (National Center for Advancing Translational Sciences (NCATS), 2025).
# Inconclusive results are not listed. Active and inactive are the calls of the source. Calls come from the whole dose curve; as a rule, active = well fitted inhibition curve with a large enough effect; inconclusive = small, poorly fitted or top-dose-only effect; inactive = flat fitted curve, though single readings scatter. Square brackets hold non-standard residues; d marks the D form. Peptide text beside a SMILES is read from it. Dolaproine = CO[C@@H]([C@@H]1CCCN1)[C@@H](C)C(=O)O; Dil = CC[C@H](C)[C@H](NC)[C@@H](CC(=O)O)OC; NMeV = CN[C@H](C(=O)O)C(C)C
# Assay: Identification of antibody-drug conjugate (ADC) payloads which are substrates of ATP-binding cassette drug efflux transporters: ABCB1-HeLa-KB-8-5-11 cell line
# Settings: KB-8-5-11 (P-gp overexpressing HeLa) viability, CellTiter-Glo, 48 h; series mostly up to 31.4 µM
# Excerpt: Antibody-drug conjugates (ADCs) feature an antibody recognizing a specific protein joined to a potent toxic payload. Numerous antibody-drug conjugates have received FDA approval; however, clinical resistance arises. Resistance mechanisms include decreased expression or mutation of the antibody target, impaired payload release, or increased expression of ATP-binding cassette (ABC) efflux transporters associated with multidrug resistance. We therefore sought to characterize the interaction of ABC multidrug transporters with ADC payloads. We performed a high-throughput screen with 27 common ADC payloads using cells lines expressing ABC transporters P-glycoprotein (P-gp, encoded by ABCB1) or ABCG2 (encoded by ABCG2). Confirmatory assays were also performed using cells transfected to express P-gp, ABCG2, or MRP1 (encoded by ABCC1). Several commonly used ADC payloads were substrates of P-gp, including calicheamicin gamma1, monomethyl auristatin E, DM1, and DM4. All the pyrrolobenzodiazepines tested - SJG136, SGD-1882, SG2057, and SG3199 - were substrates of P-gp, ABCG2, and MRP1. […] These findings highlight the risk of transporter-mediated resistance with certain ADC payloads and underscore the importance of selecting payloads that evade ABC transporter recognition in future ADC development.
# HEK-293 cells were transfected with empty vector (pcDNA) or vector containing the human ABCB1 (MDR-19), ABCG2 (R-5), or ABCC1 gene (MRP1) and were maintained in EMEM with 2 mg/mL G418 added to maintain transporter expression. The HeLa derivative KB-3-1 and the P-gp overexpressing KB-8-5-11 subline were maintained in DMEM; KB-8-5-11 additionally received 100 ng/mL colchicine. H460 parental cells were obtained from the Division of Cancer Treatment and Diagnosis Tumor Repository, National Cancer Institute at Frederick, MD and were cultured in RPMI. The ABCG2 expressing subline H460 MX20 was generated by selecting H460 cells in 20 nM mitoxantrone. Media in all cases was supplemented with 10% FBS and 1% penicillin-streptomycin. We explored 27 common ADC payloads, in two orthogonal, paired cell line sets-a drug selected and transfected set for each transporter--to identify substrates of the ABC transporters P-gp and ABCG2. Compounds were sourced from Levena Biopharma (San Diego, CA), Selleck Chem (Houston, TX), ChemieTek (Indianapolis, IN), or Microsource Discovery Systems (Gaylordsville, CT). Screening was performed as previously described. Briefly, cells were plated at a density of 500 cells/well in 1536 well plates with compounds added using a 1536-head pin tool (Kalypsys, San Diego CA). Cells were incubated with cytotoxic drugs and processed with CellTiter Glo reagent (Promega, Madison, WI) to determine viability after 48 hours. P-gp substrates were identified by comparing compound activity between paired sets of low-expressing (sensitive) and over-expressing (resistant) cell lines.
row,SMILES,Potency
1,CC[C@]1(O)CC2CN(CCc3c([nH]c4ccccc34)[C@@](C(=O)OC)(c3cc4c(cc3OC)N(C)[C@H]3[C@@](O)(C(=O)OC)[C@H](OC(C)=O)[C@]5(CC)C=CCN6CC[C@]43[C@@H]65)C2)C1 (stereo partly drawn),298 nM (active)
2,CCc1c2c(nc3ccc(O)cc13)-c1cc3c(c(=O)n1C2)COC(=O)[C@]3(O)CC,1330 nM (active)
3,COc1cccc2c1C(=O)c1c(O)c3c(c(O)c1C2=O)C[C@@](O)(C(=O)CO)C[C@@H]3O[C@H]1C[C@H](N)[C@H](O)[C@H](C)O1,16700 nM (active)
4,CN(C)CCOc1ccc2[nH]c(C(=O)N3C[C@@H](CCl)c4c3cc(O)c3ccccc43)cc2c1,0.7 nM (active)
5,COc1cccc2c1C(=O)c1c(O)c3c(c(O)c1C2=O)C[C@@](O)(C(=O)CO)C[C@@H]3O[C@H]1C[C@H]2[C@H](O[C@@H]3[C@@H](OC)OCCN32)[C@H](C)O1,0.2 nM (active)
6,CC(C)(C)OC(=O)Nc1ccc2[nH]c(C(=O)N3C[C@@H](CCl)c4c3cc(O)c3ccccc43)cc2c1,9.4 nM (active)
7,CC[C@H](C)[C@@H]([C@H](N)CC(=O)N1CCC[C@H]1[C@H](OC)[C@@H](C)C(=O)N[C@@H](Cc1ccccc1)c1nccs1)N(C)C(=O)[C@@H](NC(=O)[C@@H](NC)C(C)C)C(C)C,1.9 nM (active)
8,COc1cc2cc(c1Cl)N(C)C(=O)C[C@H](O)[C@]1(C)O[C@H]1[C@H](C)C1C[C@@](O)(NC(=O)O1)[C@H](OC)/C=C/C=C(\C)C2,13300 nM (active)
9,COC(=O)c1cc2c3c(cc(O)c2[nH]1)N(C(=O)c1cc2cc(OC)c(OC)c(OC)c2[nH]1)CC3CCl (stereo not drawn),0.6 nM (active)
10,CC[C@H](C)[C@@H]([C@@H](CC(=O)N1CCC[C@H]1[C@H](OC)[C@@H](C)C(=O)N[C@@H](Cc1ccccc1)C(=O)O)OC)N(C)C(=O)[C@@H](NC(=O)[C@@H](NC)C(C)C)C(C)C (H-[NMeV]V[Dil][Dolaproine]F-OH),265 nM (active)
11,CCN[C@H]1CO[C@@H](O[C@H]2[C@H](O[C@H]3C#C/C=C\C#C[C@]4(O)CC(=O)C(NC(=O)OC)=C3/C4=C\CSSSC)O[C@H](C)[C@@H](NO[C@H]3C[C@H](O)[C@H](SC(=O)c4c(C)c(I)c(O[C@@H]5O[C@@H](C)[C@H](O)[C@@H](OC)[C@H]5O)c(OC)c4OC)[C@@H](C)O3)[C@@H]2O)C[C@@H]1OC,420 nM (active)
12,CC[C@H](C)[C@@H]([C@H](N)CC(=O)N1CCC[C@H]1[C@H](OC)[C@@H](C)C(=O)N[C@@H](Cc1ccccc1)c1nccs1)N(C)C(=O)[C@@H](NC(=O)[C@H](C(C)C)N(C)C)C(C)C,6.7 nM (active)
13,COc1ccc(C2=CN3C(=O)c4cc(OC)c(OCCCOc5cc6c(cc5OC)C(=O)N5C=C(c7ccc(N)cc7)C[C@@H]5C=N6)cc4N=C[C@H]3C2)cc1,inactive
